Compounds with a hit are over-represented: about 12% of the library has one in this group of screens.
NS1 function inh: qHTS Assay for Inhibitors of Influenza NS1 Protein Function; Potency, µM (doses to about 46.1 µM), for inactives: at the highest dose activity, positive = more growth; 0.4% of 270,000 active; further: potency means the concentration at half of the fitted maximal effect; actives are rising curves; nearly all actives have a fitted effect of over 50% in size
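Read-out: OD600 growth recovery of NS1-expressing budding yeast. Cells grown overnight at 30C in -URA glucose medium, washed, resuspended and diluted 1:100 in 2% galactose assay medium, pH 6.0. Same strain lacking NS1 served as positive control.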
Shiga toxin inh: A qHTS for Small Molecule Inhibitors of Shiga Toxin. Vero cells, Shiga toxin protein synthesis inhibition reporter. inhibition, % at 38.7 µM. 9.2% of 290,000 active. AID 2315, 2010; in the data active means inhibition mostly above about 28%, no sharp cut-off; inactive means mostly below about 43%; further: 0% is about no effect
Cycloheximide cs: Cycloheximide Counterscreen for Small Molecule Inhibitors of Shiga Toxin. cell reporter, cycloheximide protein synthesis inhibition counterscreen. max response, %. 12% of 300,000 active; in the data active means max response mostly above about 13%, no sharp cut-off; inactive means mostly below about 14%; further: read at 38.3 µM for the half of the compounds with a filed dose; 0% is about no effect
SARS PLpro yeast: qHTS of Yeast-based Assay for SARS-CoV PLP | S. cerevisiae expressing SARS-CoV PLpro, growth rescue | Potency, µM (titrated, usually from 32.9 µM), for inactives: top-dose activity, positive = growth rescue, hits mostly activators | 0.19% of 330,000 active | AID 485353, 2010; further: potency means the concentration at half of the fitted maximal effect; 0% is about no effect; nearly all actives have a fitted effect of over 55% in size
Active calls of the source: *; ? = inconclusive; nt = no result given. Unless noted, the call rests on the fitted dose curve.

SMILES | NS1 function inh | Shiga toxin inh | Cycloheximide cs | SARS PLpro yeast
CC(C)(C)c1ccc(C(=O)NCCC(=O)N2CCCC2)cc1 | -18% | 96* | 40* | 8%
Cn1/c(=N\NC(=O)c2ccccc2Cl)sc2ccccc21 | nt | 75* | 31* | 1%
CC(=O)N(C)c1nnc(-c2ccccn2)s1 | 7% | 13 | 15* | 9%
COc1ccnc(CSC(N)=Nc2ccc(F)cc2)c1 | 4% | 66* | 31* | -6%
COC(=O)c1ccc(NC(=O)c2ccc3nsnc3c2)cc1 | -9% | 25 | 1 | -1%
O=C(CSc1nnc(SCc2ccc(Cl)cc2)s1)N/N=C/c1ccccc1C(=O)O | 8% | 18 | -3 | -1%
CCOC(=O)CCNC(=O)CCc1nnc(CCCc2ccccc2)o1 | 3% | 96* | 29* | 0%
CC(=O)NCc1nnc2c3ccccc3c(-c3ccccc3)nn12 | 10% | -9 | -3 | -1%
CC(C)(C)c1ccc(C(=O)NCCOc2ccccc2)cc1 | -5% | 33 | 26* | 12%
O=C(CN1C(=O)NC(c2ccccc2)(c2ccccc2)C1=O)NCCNCCO | 7% | 15 | -3 | 6%
O=C(NC1CCCCC1)C(c1ccc(F)cc1)N(C(=O)c1csnn1)C1CCCC1 (stereo not drawn) | -1% | -6 | -2 | -1%
CC(C)NC(=O)CCCc1cn(C)c2ccccc12 | -18% | 1 | -3 | 1%
O=C(O)/C=C/C(=O)NNc1ncnc2ccccc12 | -1% | 81* | 31* | 5%
Cc1ccc(NC(=O)Nc2ccc3c(c2)C(=O)OC3)cc1Cl | -4% | -2 | 3 | 2%
Cc1ccc2c(c1)C(=NC1CCCCC1)c1cc3ccccc3nc1-2 | -8% | 41* | 51* | -8%
CN(C)c1ccc(N=C/C=C2\N(C)c3ccccc3C2(C)C)cc1 | -6% | 167* | 68* | -11%
Cc1ccc2sc(-c3ccc(NC(=O)/C=C\C(=O)O)cc3)nc2c1 | nt | 112* | 40* | -1%
CC(C)(C)c1ccc(C(=O)NCCOc2ccccc2F)cc1 | 0% | 34* | 24 | -1%
COc1ccc(-c2cc3c(=O)n(CC(=O)N4CCCCC4)ncn3n2)cc1 | 7% | 4 | -1 | 8%
O=C(Cc1ncon1)Nc1ccc(F)c(F)c1F | 9% | -2 | 1 | -1%
O=C(Nc1cccc(Cl)c1)c1ccccc1NC(=O)C1CCCCC1C(=O)O (stereo not drawn) | 4% | 27 | 21* | 2%
C/C(=N/NC(=O)c1cc(C)[nH]n1)c1ccncc1 | -6% | 49* | 17* | -1%
CC(=O)OCC1=C[C@H]2[C@@H]3C(C)(C)[C@]3(OC(C)=O)C[C@@H](C)[C@]2(O)[C@@H]2C=C(C)C(=O)[C@@]2(O)C1 | nt | -3 | 11 | nt
O=C(OC(C(=O)NC1CCCCC1)c1ccccc1F)c1ccco1 (stereo not drawn) | -5% | -8 | 8 | 3%
Cc1ccc(CCSCC(=O)O)cn1 | -5% | -2 | -2 | 2%
SMILES | NS1 function inh | Shiga toxin inh | Cycloheximide cs | SARS PLpro yeast
CCc1nc2sc3c(c2c(=O)n1NC(=O)CCl)CCCC3 | -6% | -13 | -5 | 10µM*
CN(CCCN1CCOCC1)C(=O)c1cc(COc2ccc(F)cc2F)on1 | -1% | 16 | 8 | 0%
COc1ccc(C(C(=O)NC(C)(C)C)N(CCO)C(=O)CCC(=O)Nc2cc(C)on2)cc1 (stereo not drawn) | 8% | -14 | -5 | 1%
CN(Cc1ccccc1)C(=O)C(C(=O)c1ccc(F)cc1)n1cc(Cl)ccc1=O (stereo not drawn) | nt | 48* | 41* | -1%
COc1ccc(CNC(=O)c2ccc3c(c2)NC(=O)C(C)S3)cc1 (stereo not drawn) | -4% | 37* | 21* | 0%
CCOC(=O)C1=C(C)NC(=S)NC1/C=C/c1ccccc1 (stereo not drawn) | 6% | -11 | 6 | 29%
CCOC(=O)Nc1ccc2nc3n(c(=O)c2c1)CCCCC3 | nt | 45* | 31* | -3%
CC(=O)c1ccc(NC(=S)Nc2cccc3cnccc23)cc1 | -45% | 47* | 36* | -5%
COc1ccccc1/C=N/N1CCN(c2ccc(Cl)cc2)CC1 | 7% | nt | 6 | -8%
Clc1ccc(-c2ccccc2)cn1 | nt | nt | nt | -3%
C#CCNC(=O)C1=C[C@@H](C2CCCCC2)C[C@@H](OCCCCO)O1 | 0% | 26 | 15* | 0%
CCN(CC)CCN1C(=O)C(=O)/C(=C(/O)c2c(C)[nH]c(C(=O)OC)c2C)C1c1cccs1 (stereo not drawn) | -4% | 24 | 23* | 6%
CC(=O)c1ccc(NC(=O)C2Cc3ccccc3CN2C(=O)c2ccccc2)cc1 (stereo not drawn) | -2% | 41* | 11* | -3%
CSc1nnc([C@H](Cc2c[nH]c3ccccc23)NC(=O)OC(C)(C)C)o1 | -1% | 65* | 26* | 0%
O=C(N/N=C/c1ccc(OCC(=O)N2CCCCC2)cc1)c1ccccc1O | -12% | 22 | 12 | ?
Cc1nc(-c2ccc3c(c2)OCCCO3)cs1 | -5% | 87* | 45* | -1%
Cc1occc1C(=O)N/N=C/c1ccc(Br)s1 | -6% | 63* | 42* | -3%
Cc1cc2ccccn2c1C(=O)c1cccc([N+](=O)[O-])c1 | nt | 14 | -2 | -1%
CCC(CC)NC(=O)CCCSc1nc2ccccc2[nH]1 | -2% | -10 | 12 | -3%
Cc1ccc(NC(=O)CSc2nnc(C3COc4ccccc4O3)o2)c(Cl)c1 (stereo not drawn) | nt | -9 | -2 | 0%
COc1ccc(C(=O)Nc2cccc(C(=O)N3CCCC3)c2)cc1 | 0% | 9 | 11* | 3%
CCc1ccc(Nc2n[n+](-c3ccccc3)c(-c3c(Cl)cccc3Cl)s2)cc1 | -92% | -1 | 0 | -6%
CCc1nc(OCCN(C)C)c2oc3ccccc3c2n1 | 0% | 29 | 26* | 2%
CCOC(=O)c1cnc2cc3c(cn2c1=O)CCCC3 | -7% | 55* | 28* | 2%
O=C(N/N=C/c1ccco1)c1cccc(NC(=O)c2cccc(Cl)c2)c1 | 7% | 81* | 41* | -3%
SMILES | NS1 function inh | Shiga toxin inh | Cycloheximide cs | SARS PLpro yeast
COCCN(C(=O)CNC(=O)c1ccco1)C(C(=O)NC1CCCC1)c1ccc(OC)c(OC)c1 (stereo not drawn) | 9% | -7 | -2 | 10%
COc1ccc(CC(=O)N/N=C(\C)c2cccnc2)cc1 | -15% | 2 | 1 | -4%
Cc1ccc(S(=O)(=O)CC(=O)N2CCCC2)cc1 | 10% | 16 | 8 | -6%
COc1cccc(OCCCCN2CC(C)OC(C)C2)c1 (stereo not drawn) | -3% | 16 | -4 | -7%
COc1cc2c(cc1NC(=O)Nc1ccc(C)cc1)oc1ccccc12 | -56% | 28 | 19* | -19%
CCOC(=O)c1cc2sc(C)cc2n1CC(=O)Nc1ccc2c(c1)OCCO2 | -2% | 26 | 12* | -3%
COc1ccc(/C=C/C(=O)OCC(=O)c2ccc3c(c2)NC(=O)CO3)cc1 | 4% | -5 | -3 | 0%
COc1ccc(/C(C)=N/NC(=O)CNC(=O)c2ccco2)c(OC)c1 | 10% | -7 | -4 | -4%
CN1CC(c2ccccc2Cl)C2(COc3ccccc3C2=O)C12C(=O)Nc1ccccc12 (stereo not drawn) | -49% | 55 | 16* | -25%
CC(/C=C/c1ccccc1)=N\NC(=O)c1ccncc1 | -15% | -11 | -2 | 0%

Assay outcomes: PubChem, National Center for Advancing Translational Sciences (NCATS)
